Pf growth 48h: inhibits P. falciparum growth in the first generation, 48 h; actives 5.9% (n = 310,000); Potency, µM (top dose mostly 28.7 µM), for the others: at the highest dose activity change, negative = inhibition, actives largely listed as inhibitors; P. falciparum luciferase growth in erythrocytes, 48 h
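A one-generation exposure of luciferase-tagged malaria parasites in RPMI 1640/Albumax erythrocyte culture, 37 C and 5% CO2. Inhibition is inferred from decreased luminescence after adding detection reagent.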
Pf growth 96h: P. falciparum growth inhibition at 96 hours | P. falciparum luciferase reporter growth, 96 h | Potency, µM (highest dose often 28.7 µM), inactives show top-dose activity change, negative = inhibition, usual class: inhibitors | actives 6.9% (n = 320,000) | AID 504834
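Two parasite generations (96 h, 37 C, 5% CO2) of compound exposure in infected erythrocytes (0.05% parasitemia, 2% hematocrit). Luciferase-reporter P. falciparum; decreased luminescence indicates inhibited growth, aimed at apicoplast-acting delayed death.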
AMA1 RON2 block: disrupts binding of P. falciparum AMA1 to RON2 | AID 720542 | Potency, µM (doses to about 58.2 µM), for the others: at the top dose activity change, negative = inhibition, hits mostly inhibitors | AlphaScreen AMA1-biotinylated RON2 peptide binding | actives 0.2% (n = 360,000);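 also: 0% = vehicle wells and -100% = peptide control; nearly all actives have a fitted effect of over 45% in size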
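AMA1 (3D7) with his tag at 25 nM final met compounds first, then biotinylated RON2 peptide at 25 nM; detection used donor plus acceptor beads, 10 µg/mL apiece, read by AlphaScreen after 30 min at room temperature.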
AmpC inh detg: blocks E. coli AmpC beta-lactamase in detergent assay; P00811; AmpC hydrolysis of nitrocefin, absorbance 480 nm, 0.01% Triton; Potency, µM (highest dose often 114 µM), for inactives: top-dose activity change, negative = inhibition, usual class: inhibitors; actives 0.041% (n = 370,000);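 also: 0% = no-compound wells and -100% = no-enzyme wells; nearly all actives have a fitted effect of over 25% in size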
Target sequence (P00811 whole entry, looked up): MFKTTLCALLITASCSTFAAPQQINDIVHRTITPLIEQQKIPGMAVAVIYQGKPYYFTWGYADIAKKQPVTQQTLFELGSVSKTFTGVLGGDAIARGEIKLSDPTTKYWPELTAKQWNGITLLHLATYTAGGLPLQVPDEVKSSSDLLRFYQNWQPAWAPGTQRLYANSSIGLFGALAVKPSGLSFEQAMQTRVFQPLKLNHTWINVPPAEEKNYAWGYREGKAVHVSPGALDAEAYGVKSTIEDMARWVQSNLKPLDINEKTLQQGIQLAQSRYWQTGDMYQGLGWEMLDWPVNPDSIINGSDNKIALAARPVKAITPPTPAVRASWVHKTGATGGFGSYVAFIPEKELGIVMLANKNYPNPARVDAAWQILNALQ
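20 mM phosphate pH 7.0 + 0.01% (detergent screen) or 0.0001% Triton X-100; 5.3 nM AmpC reagent; cpd preinc 15 min RT; nitrocefin (800 uM stock) to start; A480 q20 s × 4 min; Activity was normalised to no-enzyme and no-compound control wells.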
AmpC no deterg: inhibitors of E. coli AmpC beta-lactamase without detergent | P00811 | AmpC nitrocefin hydrolysis, absorbance 480 nm, 0.0001% Triton | Potency, µM (doses to about 57.1 µM), inactives show at the highest dose activity change, negative = inhibition, hits mostly inhibitors | actives 0.52% (n = 330,000);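 also: plate controls were no compound for no effect and no enzyme for full effect; nearly all actives have a fitted effect of over 20% in size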
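AmpC (5.3 nM in the dispensed reagent) in 20 mM phosphate pH 7.0 with 0.01% (detergent screen) or 0.0001% Triton X-100 was preincubated with compounds for 15 min at room temperature. Nitrocefin was then added from an 800 uM solution, and hydrolysis was followed at 480 nm.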
HCV inhibitor: HCV inhibition | Huh7.5.1 HCVcc-Cre infection, luciferase reporter, 44 h | Potency, µM (highest dose often 41.8 µM), without a hit: top-dose activity change, negative = inhibition, actives largely listed as inhibitors | actives 3.4% (n = 340,000) | AID 651820
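1,000 cells/well; 4 h culture; + compound; + HCVcc-Cre (~0.5 moi); 44 h; luciferase substrate, RT 15 min; read 15 sec.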
* hit, by the source's call; ? = inconclusive; · = no result given; [ ] = dose if it differs, or a comment. A selection: hits, their analogues and other compounds. The true share with any hit is near 11%. Calls follow the shape of the dose curve; as a rule, active = well fitted curve in the direction sought with a large enough effect; inconclusive = small, poorly fitted or top-dose-only effect, or another doubt; inactive = no such curve, though single readings can be large; an effect the other way counts as inactive or inconclusive. Unless noted, % is scaled to controls: 0 for no effect and ±100 for the full control effect; potency is read from the fitted curve at half-maximal effect.

SMILES	Pf growth 48h	Pf growth 96h	AMA1 RON2 block	AmpC inh detg	AmpC no deterg	HCV inhibitor
Cc1c(NC(C)c2ccccc2O)c(=O)n(-c2ccccc2)n1C (centres undefined)	·	?	-1%	2%	-11%	10%
O=C(NCC1CCCO1)c1cnc(Cl)c(Cl)c1 (centres undefined)	?	5%	-8%	0%	-8%	3%
CC(=O)Nc1ccc(C(=O)OCC(=O)N(c2ccccc2)C2CCS(=O)(=O)C2)cc1 (centres undefined)	-12%	2%	-1%	-7%	-9%	22%
COc1ccc(-c2nc(-c3ccccc3)nc(N3CCN(C)CC3)c2C#N)cc1	?	13µM*	0%	0%	-9%	?
Cc1ccc(NC(=O)CSc2nc3ccc(NC(=O)CCc4ccccc4)cc3s2)c(C)c1	·	·	·	23%	·	·
OC1COC(OCc2ccccc2)C(O)C1O (centres undefined)	-2%	?	-2%	-5%	-9%	?
CCCOC(=O)c1ccc(Cn2nnc3sc4c(c3c2=O)CCC(C)C4)cc1 (centres undefined)	·	·	·	21%	·	·
COc1cc(-n2c(=O)c3ccccc3n(CC(=O)OCc3ccccc3)c2=O)cc(OC)c1OC	10%	9.3µM*	19%	-3%	-9%	10%
O=C(CSC1=NCCS1)c1ccc(Cl)cc1	10µM*	?	-16%	-1%	-31%	?
OCCN=C1CCCc2c1[nH]c1ccc(Br)cc21	64%	23%	-7%	3%	-12%	5.6µM*
Cc1c(C(=O)NCCCN2CCOCC2)sc2nc(-c3ccc(F)cc3)cn12	?	?	26%	-8%	104%	10µM*
Cc1cc(CN(C)C(=O)CC2C(=O)NCCN2Cc2ccc(-c3ccccc3)cc2)on1 (centres undefined)	-17%	10µM*	20%	-11%	136%	-3%
O=C(NNc1c2ccccc2nc2ccccc12)c1ccccc1Cl	?	?	-4%	-14%	-33%	4.5µM*
O=C(Cn1c(=O)nc(-c2ccccc2)c2cc(Cl)ccc21)NCCc1ccccc1	·	·	·	13%	·	·
CCC(C(=O)NC1CCCCC1)N(Cc1cccs1)C(=O)CCC(=O)Nc1cc(C)on1 (centres undefined)	?	5%	10%	-5%	23%	11µM*
CCOC(=O)c1c(NC(=O)CSc2nnc3c(n2)[nH]c2ccc(F)cc23)sc(C(C)=O)c1C	?	?	10%	?	-20%	?
COC(=O)C1=C(C)N(Cc2ccccc2)C(=NCCc2cccnc2)N[C@H]1c1ccccc1	?	15µM*	1%	?	42%	-1%
Cc1nn(-c2ccc(C(=O)N3CCN(S(=O)(=O)c4ccccc4C(F)(F)F)CC3)cc2)c(C)c1Cl	13µM*	?	10%	2%	2%	0%
COCCCNC(=O)/C(C#N)=C/c1c(N2CCN(c3cccc(Cl)c3)CC2)nc2c(C)cccn2c1=O	?	?	-10%	3%	10%	?
CCOC(=O)C1CCCN(C(=O)c2cnn3c(C(F)F)cc(-c4ccc(C)cc4)nc23)C1 (centres undefined)	4.7µM*	·	16%	-6%	98%	?
CC(=O)c1cccc(NS(=O)(=O)c2cc3c(cc2C)NC(=O)CO3)c1	17%	15µM*	-3%	-14%	-14%	-16%
Cc1c(-c2ccccc2)[n+](=O)c(-c2ccco2)c(C)n1[O-]	2%	5.2µM*	45%	?	-11%	9%
CC(C)Cn1c(N)c(C(=O)COC(=O)c2ccc(F)cc2)c(=O)n(C)c1=O	-4%	3%	13%	-11%	-19%[11.4 µM]	?
COc1ccc(Br)cc1/C=C/C(=O)Nc1ccc2ccccc2c1	-12%	12%	9%	-8%	?	10µM*
CC(CCC(C)C(C)(C)C)[C@@H]1CC[C@H]2C3C[C@H](OS(O)(=S)=S)[C@H]4C[C@H](OS(O)(=S)=S)[C@@H](OS(O)(=S)=S)C[C@]4(C)[C@H]3CC[C@]12C (stereo partly drawn) (tested in a mixture with another compound)	·	·	-6%	·	-18%	2.5µM*
SMILES	Pf growth 48h	Pf growth 96h	AMA1 RON2 block	AmpC inh detg	AmpC no deterg	HCV inhibitor
Cc1ccc(-n2c(C)cc(/C=C3\NC(=O)NC3=O)c2C)c(C)c1	13µM*	13µM*	-18%	-15%	-30%	6%
Cc1cc(-c2ccc(C)c(S(=O)(=O)NCC3CCN(Cc4ccc(F)cc4)CC3)c2)on1	?	?	0%	?	86%	8.9µM*
CCOc1ccc(N(CC(=O)N2CCCC2)S(=O)(=O)c2ccc(F)cc2)cc1	-11%	1%	-7%	-5%	55%	27%
Cc1cc(NC(=O)c2cc(-c3ccc(Cl)cc3)on2)n(-c2ccccc2)n1	·	·	·	30%	·	·
COc1ccccc1N(CC(=O)NCc1ccco1)C(=O)CCC(=O)Nc1ccccn1	?	0%	-10%	2%	-1%	18%
C/C=C/c1ccc(OCC(=O)Nc2cc(S(=O)(=O)N3CCOCC3)ccc2N2CCCC2)c(OC)c1	13µM*	?	-22%	0%	109%	10µM*
O=C(CSc1nc2ccccc2c(=O)n1Cc1ccco1)NCCN1C(=O)CSC1=O	7%	?	13%	-6%	-12%	10µM*
CC(=O)OC1=CN(Cc2ccccc2)S(=O)(=O)c2ccccc21	·	·	·	4%	·	·
CCCCCC(=O)N(O)C1CC(=O)N(c2ccccc2)C1=O (centres undefined)	10µM*	?	20%	-18%	-12%	10%
CCc1cccc(NC(=O)Cn2c(=O)n(CCC(=O)NCc3ccccc3Cl)c(=O)c3sccc32)c1	·	·	·	1%	·	·
Cc1ccc(NC(=O)C(C)Sc2nc3c(c(=O)[nH]2)CCCC3)cc1Cl (centres undefined)	·	·	·	0%	·	·
COC(=O)c1cccc(NC(=O)N(C)CCc2c(C)nn(C)c2C)c1	·	·	·	-6%	·	·
CCn1cnc2sc(C(=O)Oc3ccc(Br)cc3)c(C)c2c1=O	54%	2.9µM*	-3%	?	-27%	-30%
O=C(NCCCn1ccnc1)c1cc(C2CC2)on1	1%	10µM*	-1%	?	1%	-2%
O=C(NCCc1csc(-c2cccc(F)c2)n1)c1ccco1	15%	-2%	2%	-4%	3%	10µM*
CCOc1ccc(NC(=O)CN(c2ccccc2OCC)S(=O)(=O)c2ccccc2)cc1	·	·	·	10%	·	·
COc1ccccc1-c1nnc(SCC(=O)c2ccc(F)cc2)n1-c1ccccc1	·	·	·	-1%	·	·
CCOc1ccccc1CNC(=O)CCC(=O)N1CCSc2ccccc21	·	·	·	0%	·	·

Source: PubChem BioAssay
